# Data published in the supplement of paper PMC6555819.
# Legend:
# Assay in all cases: PBM binding z-score (relative to random genomic background probes); higher = stronger binding; sequences stand for … in GC…GCGATTGACAGCGTAGAATGAAGG
# [1] = tested on: FXR:RXRa (NR concentration 270 nM, RXRa partner concentration 90 nM)
# In short: (§1)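 Binding z-scores take random background probes as their reference. They come from custom Agilent 4×180K protein-binding microarrays incubated 1 h with ligand-free nuclear receptor dimers, with antibodies against each partner (one per run) detecting binding. Scanned fluorescence was regression-normalized.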
# [2] = tested on: LXRa:RXRa (NR concentration 270 nM, RXRa partner concentration 90 nM)
# In short: as §1
# [3] = tested on: LXRa homodimer (NR concentration 270 nM)
# In short: as §1
# [4] = tested on: LXRb:RXRa (NR concentration 270 nM, RXRa partner concentration 90 nM)
# In short: as §1
# [5] = tested on: LXRb homodimer (NR concentration 270 nM)
# In short: as §1
# [6] = tested on: PPARa:RXRa (NR concentration 270 nM, RXRa partner concentration 90 nM)
# In short: as §1
# [7] = tested on: PPARg:RXRa (NR concentration 180 nM, RXRa partner concentration 90 nM)
# In short: as §1
# [8] = tested on: PPARg:RXRa 270nM:90nM, anti-RXR (NR concentration 270 nM, RXRa partner concentration 90 nM)
# In short: as §1
# [9] = tested on: PPARg:RXRa 30nM:10nM, anti-RXR (NR concentration 30 nM, RXRa partner concentration 10 nM)
# In short: as §1
# [10] = tested on: PPARg:RXRa 90nM:30nM, anti-RXR (NR concentration 90 nM, RXRa partner concentration 30 nM)
# In short: as §1
# [11] = tested on: PPARg:RXRa DBDmut IVT, anti-RXR (DBD mutation: RXRa K156A/R161A, NR concentration 270 nM, RXRa partner concentration 90 nM)
# In short: as §1
# [12] = tested on: PPARg:RXRa IVT, anti-PPARg (NR concentration 270 nM, RXRa partner concentration 90 nM)
# In short: as §1
# [13] = tested on: PPARg DBDmut:RXRa IVT, anti-PPARg (DBD mutation: PPARg1 K132A/R137A, NR concentration 270 nM, RXRa partner concentration 90 nM)
# In short: as §1
# [14] = tested on: PPARg DBDmut IVT, anti-PPARg (DBD mutation: PPARg1 K132A/R137A, NR concentration 270 nM)
# In short: as §1
# [15] = tested on: PPARg homodimer (NR concentration 180 nM)
# In short: as §1
# [16] = tested on: PXR:RXRa (NR concentration 270 nM, RXRa partner concentration 90 nM)
# In short: as §1
# [17] = tested on: PXR homodimer (NR concentration 270 nM)
# In short: as §1
# [18] = tested on: RARa:RXR (NR concentration 270 nM, RXRa partner concentration 90 nM)
# In short: as §1
# [19] = tested on: RARa homodimer (NR concentration 270 nM)
# In short: as §1
# [20] = tested on: RARb:RXRa (NR concentration 270 nM, RXRa partner concentration 90 nM)
# In short: as §1
Sequence,PBM binding z-score [1],PBM binding z-score [2],PBM binding z-score [3],PBM binding z-score [4],PBM binding z-score [5],PBM binding z-score [6],PBM binding z-score [7],PBM binding z-score [8],PBM binding z-score [9],PBM binding z-score [10],PBM binding z-score [11],PBM binding z-score [12],PBM binding z-score [13],PBM binding z-score [14],PBM binding z-score [15],PBM binding z-score [16],PBM binding z-score [17],PBM binding z-score [18],PBM binding z-score [19],PBM binding z-score [20]
AAGACAGGGTCACTAGGCCAGAGTAGGTACGAAT,5.99,3.14,-0.215,3.25,-0.368,5.62,7.53,6.21,2.71,5.21,3.14,5.06,0.632,0.999,1.27,2.89,0.212,4.16,-0.193,4.21
TCTTGTAGAGCAACAGGAGGTTAAGAAAGATCGA,0.207,0.661,-0.177,0.486,-0.586,1.12,-0.0991,0.587,1.4,0.921,1.98,1.27,0.588,0.0668,-0.265,0.413,-0.46,0.506,-0.541,0.184
CGTCAAAGTTCAAGATAACGTAACAGAAAGCAGC,6.13,5.32,2.94,3.5,1.64,4.45,4.44,4.96,2.17,3.75,0.612,1.57,1.5,1.52,3.29,4.2,3.04,3.35,2.34,4.9
GTACCAAGGTGAAGAGGTCGTTGATGAGTAGGCG,1.67,1.32,0.0368,1.13,-0.425,3,1.95,2.49,0.544,1.72,1.79,2.51,-0.57,-0.181,1.37,2.15,0.607,2.68,-0.129,2.35
ATCTCTAGGTAAGACTCAGGTCAGTGAAGAACGC,0.852,0.72,0.909,0.721,0.721,1.03,0.296,0.86,0.135,0.413,1.9,1.67,0.483,1.13,1.65,0.724,0.764,0.911,0.98,1.62
TCGAGTAGATTAGTCGGGGCATTCAGCCAACATA,-0.148,-0.282,-0.477,0.225,-1.13,-0.142,-0.45,0.0888,0.947,0.374,0.609,-0.356,-0.764,-0.113,-0.53,-0.262,-0.468,-0.389,-0.665,-0.416
GATACAGGGTCAGCTAGAGGCCAGAGTTTGGAAA,4.24,2.73,-0.116,2.49,-0.678,4.08,3.23,3.01,0.716,2.22,1.39,2.54,0.152,-1.06,3.41,3.41,0.149,4.26,0.417,4.06
CCTACTGGGCGAAAGGTCATTGATTCCAATGCTC,4.47,4.72,3.02,4.35,0.417,5.92,11,9.6,9.1,11.6,3.27,5.79,-0.635,-0.595,2.89,4.98,2.08,5.57,0.869,4.28
AGAACGAGGGCACGCTGAGTTGAGAGCAGAGTAG,1.03,1.06,-0.514,0.188,-0.934,2.12,2.05,1.81,0.0205,0.958,4.1,3.68,0.22,0.203,0.469,1.01,0.0274,1.35,-0.318,2.54
CTCGAAATGTCGGTTGAGGTGAGTATACGGATAA,0.47,-0.279,-0.308,-0.214,0.0912,0.0141,0.0414,0.218,0.0305,-0.0265,-0.0159,0.503,0.298,0.408,0.0152,0.0277,-0.637,0.341,-0.1,0.334
GCTTTCGGGTCAAAGGTTATAGCATGAATAGAAT,7.21,5.74,0.496,5.58,0.746,6.76,11.3,9.26,8.67,10,3.82,5.81,1.23,1.1,1.81,5.89,0.475,8.07,1.08,4.59
AGAATGAGGTTATACGTTGATCAGGGAAGAAAGT,2.25,1.89,0.234,1.66,0.0742,3.37,2.03,2.34,1.01,1.78,2.33,2.33,1.31,1.24,1.05,1.18,0.411,1.69,0.556,1.44
CCTAGCAGGCCAATCTGGGTCACTAAAGGCTTGA,0.156,0.884,-0.513,0.511,-0.766,2.87,1.97,1.83,-0.068,0.891,4,4.94,-0.0852,-0.774,0.49,0.325,-0.597,1.13,-0.281,1.23
TCATATAGGTAAACAGGTCAAAGTCCGTAAGTTA,2.74,3.19,2.04,3.12,0.433,4.55,5.08,5.37,4.97,5.43,5.17,5.48,3.64,1.86,2.44,2.77,0.953,3.52,1.47,2.8
AGGCAAAGTTCATCTAGGTAACGTAAGATATGCT,6.62,5.97,4.54,3.71,1.35,4.88,5.55,5.87,2.83,4.72,1.08,3.73,1.34,0.748,3.08,5.33,6.34,3.96,1.67,4.72
TCATATAGGTAAACTGGTGAAAGTCCGTAAGTTA,0.534,0.478,0.129,0.808,-0.0343,1.05,0.842,2.31,3.92,3.07,3.83,2.69,1.43,1.35,0.515,0.463,0.739,0.446,1.61,0.361
CCTCGGTGGACAACAGGAGGTCAGAGCTGCCAGA,0.578,1.81,1.76,1.05,-0.647,1.67,0.123,0.139,-0.911,-0.207,-0.628,0.0551,-1.3,-1.14,0.735,1.53,0.332,1.77,0.503,1.93
CATACTGGGCCAAGGTCATTGATCAGTCAAAGCA,3.54,3.16,1.14,3.19,0.044,4.12,4.1,4.28,2.31,3.8,3.65,4.49,0.346,-0.286,2.02,3.78,2.15,4.01,0.356,3.35
CGAACTAGGTCATTAACAGGACAGTGAATAGTAA,3.27,2.59,0.8,1.88,-0.0794,4.12,7.01,5.93,3.43,5.45,8.02,7.96,3.04,1.69,2.06,1.28,0.557,1.97,0.792,3.27
TAGCCTAGGTCATGCGGGCCAGTCTAGTGTCGGC,3.89,3.03,-0.0115,1.36,-0.0777,3.43,2,2.23,-0.051,0.877,1.3,2.93,0.182,0.146,0.871,1.4,-0.585,2.48,-0.19,3.86
GATACAGGGTCAAGGCCAGAGTTCGCGTATTGAT,6.64,4.34,0.289,3.72,-0.198,5.66,5.99,5.93,2.4,4.93,2.6,3.98,0.606,-0.0978,2.3,5.07,1.99,5.07,1.32,4.49
ATCTCTAGGTAACAAGTTGAGTGAAAGAGAGGAC,0.601,0.354,0.274,0.114,0.76,0.677,1.25,1.76,0.856,1.6,3.42,2.71,1.43,1.04,0.666,0.294,0.569,0.445,1.29,0.64
ATCGAAAGGTCGAAGGTGAGTATGCCCACCCGAA,4.46,3.31,0.253,2.87,0.664,4.64,4.16,5.05,2.9,3.81,0.0846,2.48,0.798,0.662,1.31,3.12,-0.415,4.46,-0.229,3.83
CAAACTAGGTCAAGAGGGCAAAGTCCGCTTCCCG,4.55,4,1.14,2.47,0.164,5.21,8.68,7.36,5.56,7.15,8.35,8.37,4.28,1.48,3.42,2.98,0.703,3.96,1.19,4.53
GCTCGTTGGTCAGTAAAAGGTCACACACCGGTCG,3.94,4.86,5.11,4.22,1.19,4.89,3.34,4.93,2.81,4.52,0.994,2.63,0.257,0.405,4.91,5.35,1.21,6.7,2.93,4.48
TCTTGTAGATCAGCAGGTTAAGAAGGCTGGCCAA,0.433,0.344,-0.0872,0.367,-0.714,0.674,-0.387,1.6,2.59,2.41,1.84,0.182,-0.501,-0.862,0.413,0.183,-0.311,0.64,-0.641,0.214
TCATATAGGTAAACAGGTGGAAGTCCGTAAGTTA,0.72,0.64,0.229,0.692,0.0407,1.43,1.16,2.43,4.15,3.06,4.42,3.02,0.862,0.82,1.12,0.46,0.859,0.577,0.928,0.625
AGAATGAGGTTAAGATCAAGGAAACAGAATACAT,1.93,1.78,0.0429,1.71,-0.221,3.67,2.49,2.3,0.939,1.76,2.65,2.43,1.67,0.683,0.598,1.13,0.0373,1.75,0.928,1.88
CCGACTGGGACAAAGGTTACCATACTCAGTACGA,0.993,1.51,0.114,1.8,-0.631,4.69,9.69,8.78,8.13,10.5,3.26,5.21,0.234,0.111,1.47,1.51,-0.265,2.39,0.207,2.03
